Assay results from the OligoGym collection.

target: OCA2; assay: pooled miR-30 sensor sort-seq; sequence = guide strand; conditions: shRNA
Also: reference of the scale not given here.

Point of comparison: TTTGTTCTCCAACATATTCTAT, sensor-assay potency score (higher = more potent) -1.25. Against it:
- TAGCAGGTATCTTCGCTCCCAG — higher, -0.952
- TTATAAAGCTTTCTGTTCCAGT — higher, -0.265
- TTGTCTTGGATCAAGGTTGAGC — higher, -0.397
- TTTGTGAAGATCACTTCTGCAA — higher, 0.623
- TTTTCTTCTTCAAACAGTGGGG — higher, -0.306
- TTGTTCTCCAACATATTCTATT — higher, -1.21
- TAACACATCCCAACAGTGCAGG — higher, -0.397
- TTCAGTTCAACAATCTCACTGG — higher, 0.691
- AACAGTGCAGGACACAACCATC — lower, -1.7
- TTGAGCACCTCACACAACCTTA — higher, -0.642

target: OCLM; assay: as above; conditions: shRNA

Point of comparison: TAATACCACTCTTATAAAGGAT, sensor-assay potency score (higher = more potent) -0.68. Against it:
- ATAGAAGAGTATACTAATGTGT — higher, -0.144
- TTAAATAGAAGAGTATACTAAT — higher, -0.462
- AAGAGTATACTAATGTGTCTGC — higher, 0.0499
- TACTAATGTGTCTGCTAAGGTA — higher, -0.482
- TAGAAGAGTATACTAATGTGTC — higher, -0.0959
- TATACTAATGTGTCTGCTAAGG — lower, -1.53
- AATACCACTCTTATAAAGGATT — lower, -1.36
- TCTGCTAAGGTAAATCTTTAAC — lower, -1.77
- ACTAATGTGTCTGCTAAGGTAA — lower, -1.12
- TTTAAATAGAAGAGTATACTAA — higher, -0.591
- AAAGAATACCAGGATAGCCATA — lower, -1.76
